Source: PubChem (several laboratories)
Myeloid diff 2: promotes myeloid progenitor differentiation | AID 624256 | calls only at 10 µM | ER-HoxA9 myeloid progenitors, lysozyme-GFP differentiation, flow cytometry | hit rate 1% among 360,000;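 active = normalized GFP-positive differentiation at or above the plate's own cutoff, the solvent-only control mean plus 3 SD; inconclusive = no clear call, values can overlap the other calls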;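 note: cells exposed to compound for four days before flow analysis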
hiPSC survival: increases survival of single human iPS cells; hiPSC single-cell survival, ATPlite luminescence; 100% = ROCK inhibitor wells, 0% = DMSO; survival enhancement, % at 20 µM; hit rate 0.044% among 360,000; in the data active = survival enhancement above about 18%;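 note: cells exposed to compounds for 16 hours before the ATP read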
ABCB6 inh 2: human ABCB6 transporter inhibition. K562-ABCB6 porphyrin accumulation, flow cytometry, 1 h; hits give low values. fluorescence ratio to DMSO, % at 10 µM. hit rate 0.19% among 360,000. AID 602162;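 active = fluorescence ratio to DMSO below 75%, the collection mean minus 3 SD; inconclusive = too few cells collected in the well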;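 note: signal is porphyrin accumulated inside mitochondria; 100% equals median channel fluorescence of DMSO control wells; lower ratio means ABCB6 inhibition with less porphyrin fluorescence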
Target sequence (Q9NP58 whole entry, looked up): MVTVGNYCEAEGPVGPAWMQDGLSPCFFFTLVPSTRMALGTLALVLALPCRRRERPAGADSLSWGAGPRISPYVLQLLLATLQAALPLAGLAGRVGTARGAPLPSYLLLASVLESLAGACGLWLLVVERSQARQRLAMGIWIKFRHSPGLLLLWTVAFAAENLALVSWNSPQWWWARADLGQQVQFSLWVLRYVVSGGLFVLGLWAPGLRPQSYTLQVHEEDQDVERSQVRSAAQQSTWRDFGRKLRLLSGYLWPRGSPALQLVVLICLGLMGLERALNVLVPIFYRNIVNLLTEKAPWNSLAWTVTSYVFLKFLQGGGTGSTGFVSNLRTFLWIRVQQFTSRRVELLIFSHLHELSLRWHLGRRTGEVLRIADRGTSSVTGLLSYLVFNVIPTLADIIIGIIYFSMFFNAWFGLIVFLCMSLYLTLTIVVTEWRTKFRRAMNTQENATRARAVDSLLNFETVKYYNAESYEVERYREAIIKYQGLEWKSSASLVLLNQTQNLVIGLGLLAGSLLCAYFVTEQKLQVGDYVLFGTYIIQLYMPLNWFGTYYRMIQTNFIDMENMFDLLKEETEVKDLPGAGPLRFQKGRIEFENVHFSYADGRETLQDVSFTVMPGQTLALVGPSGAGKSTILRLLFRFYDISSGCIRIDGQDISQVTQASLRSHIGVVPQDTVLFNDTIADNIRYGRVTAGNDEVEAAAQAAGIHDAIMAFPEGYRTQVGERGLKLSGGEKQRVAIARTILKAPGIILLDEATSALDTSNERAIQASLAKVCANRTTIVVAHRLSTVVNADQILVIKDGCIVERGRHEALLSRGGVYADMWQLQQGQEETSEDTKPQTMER
MIN6 prolif: induces beta-cell replication in MIN6 cells. MIN6 cells proliferation, ATPlite luminescence, 48 h; cells starved in 0.2% serum; 100% = growth in 10% serum. proliferation, % at 10 µM. hit rate 0.29% among 330,000;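 active = compounds whose signal lies at least 3.5 SD above the mean of all wells on their plate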;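 note: 0% = DMSO-treated cells in low-serum medium and 100% = 10% serum control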
Cardio protect: modulators protecting cardiomyocytes from myocardial damage | hit rate 0.63% among 360,000 | protection from H2O2 cell death, % at 20 µM | AID 588492 | H9c2 cardiomyocytes, H2O2 injury protection, ATPLite, 2 h;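 active = compounds giving at least 50% protection of heart cells from peroxide-induced death in the single-dose screen, raw or plate-pattern-corrected value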;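 note: 0% = DMSO wells with peroxide and 100% = DMSO wells without peroxide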
* = called active by the depositor; i = inactive; u = inconclusive; x = no result given; + = active, no number; ! = not active in a repeat. An excerpt weighted towards active compounds, which were near 2.2% of everything screened.

SMILES | Myeloid diff 2 | hiPSC survival | ABCB6 inh 2 | MIN6 prolif | Cardio protect
CCN(CC)CCn1c(NC(=O)c2ccc(Cl)cc2)nc2ccccc21 | x | 0 | 97 | -2 | 62*
OCC1CCN(Cc2nc(Cc3ccccc3Cl)no2)CC1 | i | -2 | 101 | 1 | -4
COC(=O)C1=C(C)Nc2nnnn2C1c1cccnc1 (centres undefined) | i | 0 | 97 | -1 | 7
Cc1cc(C)cc(OCC(=O)Nc2cccc(-c3nnc(-c4ccco4)o3)c2)c1 | x | 4 | 90 | -2 | 54*
C=C1C[C@]23C[C@@]1(O)CC[C@H]2[C@@]12C=C[C@H](O)[C@@](C)(C(=O)O1)[C@H]2[C@@H]3C(=O)O | +! | 0 | 98 | 0 | -1
Cc1cc(C(=O)CN2C(=O)NC3(CCCc4ccccc43)C2=O)c(C)n1Cc1ccccc1 (centres undefined) | i | -1 | 99 | -5 | -13
Cc1cccc(NC(=O)c2nc[nH]c2C(=O)NCCCNC(=O)c2[nH]cnc2C(=O)Nc2cccc(C)c2)c1 | i | 0 | 89 | -6 | 62*
COc1ccc(NC(=O)CN2CCN(c3nc(-c4cccc(OC)c4)cs3)CC2)cc1 | i | -2 | 92 | -4 | 0
CCCNC(=O)Cn1c(=O)/c(=C\c2ccc(-c3ccc([N+](=O)[O-])cc3)o2)s/c1=C\C(=O)C(C)(C)C | + | 1 | i | x | 14
C#CCOCCOCCOCCNc1nc(N2CCN(C(=O)[C@H]([C@@H](C)O)n3cc(CCCCN)nn3)CC2)nc(N2CCN(C(=O)[C@H](CCCCN)n3cc(CC(C)O)nn3)CC2)n1 (some centres undefined) | i | -1 | 95 | 2 | 0
Cc1cccc(NCc2ccc(O)c3ncccc23)c1 | i | -1 | 100 | -1 | 58*
CC(=O)N1c2c(ccc3ccccc23)C(C)CC12CCCCC2 (centres undefined) | i | 1 | 96 | 2 | 1
COc1ccc(OC)c(C2C3CN(C(C)C)CC=C3C(C#N)=C(N)C2(C#N)C#N)c1 (centres undefined) | i | -1 | 101 | 0 | 0
O=C(Cn1[nH]c(=O)c2ccccc2c1=O)NC1CCN(Cc2ccccc2)CC1 | i | -2 | 91 | 0 | 70*
Cc1oc(C)c2c(=O)ccc3c(c12)OC(N)=C(C#N)C3c1ccccc1Cl (centres undefined) | + | 3 | 96 | -5 | -1
O=C(Oc1ccc2c(-c3ccccc3)cc(=O)oc2c1)C1CCCCC1 | i | -1 | 99 | -2 | 88*
O=S(=O)(N=C1C=CC(=NS(=O)(=O)c2ccccc2)c2ccccc21)c1ccccc1 | + | -3 | 142 | x | -23
COc1ccc(N2CCN(C(=O)c3ccc(S(=O)(=O)N4CCOCC4)cc3)CC2)cc1 | + | 0 | 97 | -1 | -5
COc1cc2c(=O)n(CCC(=O)NCC3CCCO3)c(=O)n(CC(=O)Nc3ccc(C)cc3)c2cc1OC (centres undefined) | i | 0 | 95 | 0 | -5
COc1ccccc1-c1nc2c(c(SCC(=O)N3CCCCC3)n1)Cc1c(CO)cnc(C)c1O2 | i | 0 | 97 | -4 | 37
Cc1cc(NS(=O)(=O)c2ccc(NC(=O)/C=C/c3ccccc3)cc2)nc(C)n1 | i | -2 | 100 | -1 | -2
Cc1cccc(-n2c(C)c(-c3ccccc3)[nH]c2=S)c1 | + | 0 | 88 | -5 | -10
CC(=O)c1coc2ccc(OCC(=O)O)cc12 | + | -1 | 101 | -3 | -2
COc1cc(NC(=O)CCc2nnc3ccc(N4CCC(C)CC4)nn23)cc(OC)c1 | i | 0 | 101 | -3 | -6
CCOCCOC(=O)C1=C(C)N(C)C(=O)NC1c1ccccc1Cl (centres undefined) | i | -2 | 101 | -1 | -3
Fc1ccc(COc2cccc(CNCc3ccncc3)c2)cc1 | + | -1 | 98 | -6 | -26
O=C(Nc1cccc(-c2csc(Nc3ccc(Cl)cc3)n2)c1)c1ccccc1 | i | -2 | 100 | -8 | 9
Cn1c(=O)c2cc(S(=O)(=O)NCCC(=O)Nc3ccc(Cl)cc3)ccc2n(C)c1=O | i | 0 | 102 | -3 | 1
CCCNC(=O)Cn1c(=O)/c(=C/c2ccc(-c3cccc([N+](=O)[O-])c3)o2)s/c1=C\C(=O)C(C)(C)C | + | 3 | 112 | x | 46
